# “And” between values parts separate entries of the source, which are not always exact repeats. Identical values can stand only once. Counter-ions that a name gives are not always drawn. About 620 (11%) of roughly 5,800 compounds showed activity. The full list was thinned out, with actives kept by preference. Values without a mark were called inactive.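 Rule for the calls: active = score above a cut-off or among the top three wells of a plate; in these data no inactive exceeds 0.85.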
# Tested on: primary human hepatic stellate cells (donor 1)
# Assay: scaled lipid accumulation score (0 = DMSO-like, 1 = nortriptyline-like); higher = stronger HSC inactivation (lipid re-accumulation), active = hit call of the paper
# Conditions: 48 h
# [1] = library stock concentration: 400 uM
# [2] = library stock concentration: 2 mM
# [3] = library stock concentration: 3.33 mM
# [4] = library stock concentration: 10 mM
# [5] = library stock concentration: 1 mM
smiles,measurement,setting,value
O=C1NC(=O)C(c2cnc3ccccn23)=C1c1cn2c3c(cc(F)cc13)CN(C(=O)N1CCCCC1)CC2,scaled lipid accumulation score,[1],0.836
same,scaled lipid accumulation score,[2],0.699
CC(=O)N[C@H]1[C@H]([C@H](O)[C@H](O)CO)OC(C(=O)O)=C[C@@H]1NC(=N)N [Zanamivir],scaled lipid accumulation score,[3],≤ 0
same,scaled lipid accumulation score,[4],≤ 0
COc1ccc(C(=O)/C(Br)=C\C(=O)O)cc1 [Bromebric acid],scaled lipid accumulation score,library stock concentration: 7 mM,≤ -0.006
NC(N)=NC(=O)c1nc(Cl)c(N)nc1N,scaled lipid accumulation score,[4],≤ 0
n(c1N)c(N(CC)C(C)C)c(nc1C(=O)\N=C(\N)/N)Cl [5-(N-Ethyl-N-isopropyl)amiloride],scaled lipid accumulation score,[4],1.07 (active)
"CN(C)c1nc(N)c(C(=O)NC(=N)N)nc1Cl [5-(N,N-Dimethyl)amiloride hydrochloride]",scaled lipid accumulation score,[4],≤ 0
"c(c1N)(C(=O)\N=C(\N)/N)nc(c(N2CCCCCC2)n1)Cl [5-(N,N-hexamethylene)amiloride]",scaled lipid accumulation score,[4],1.13 (active)
O=C(O)CCCC=CCC1C(=O)CC(O)C1C=CC(O)CCc1ccccc1 (stereo not given) [17-Phenyl-trinor-prostaglandin E2],scaled lipid accumulation score,[5],≤ -0.021
O=C(O)CCCC=CCC1C(=O)CC(O)C1C=CC(O)CCc1ccccc1 (stereo not given) [17-phenyl trinor Prostaglandin E2],scaled lipid accumulation score,[5],≤ 0
O=C(O)c1cc(N(Cc2ccccc2O)Cc2cc(O)ccc2O)ccc1O [Lavendustin A],scaled lipid accumulation score,library stock concentration: 13.1 mM,≤ -0.007
O=C(O)C(Cc1ccccc1[N+](=O)[O-])=NNc1nc(-c2ccc(Cl)c(Cl)c2)cs1,scaled lipid accumulation score,[3],0.038
same,scaled lipid accumulation score,[4],≤ 0
Nc1ccc(S(=O)(=O)O)cc1.Nc1ccc(S(=O)(=O)O)cc1.[Zn] [Sulfanilate zinc],scaled lipid accumulation score,library stock concentration: 4.9 mM,≤ 0
O=C1NC(=O)/C(=C/c2ccc(-c3ccc(F)cc3O)o2)S1 [listing 1 of 2 here],scaled lipid accumulation score,[1],0.064
same,scaled lipid accumulation score,[5],0.034
same,scaled lipid accumulation score,[2],0.304
same,scaled lipid accumulation score,[3],0.132
same,scaled lipid accumulation score,[4],0.526 and 0.759
O=C1NC(=O)/C(=C/c2ccc(-c3ccc(F)cc3O)o2)S1 [listing 2 of 2 here],scaled lipid accumulation score,[4],1.66 (active)
O=C1NC(=O)C(=Cc2ccc(-c3ccc(F)cc3)o2)S1 (stereo in doubt),scaled lipid accumulation score,[3],0.028
same,scaled lipid accumulation score,[4],≤ 0
"CCCCCCCCC=CCC=CCC=CCCCC(=O)O [5(Z),8(Z),11(Z)-Eicosatrienoic Acid]",scaled lipid accumulation score,[5],0.072
OC[C@H]1NC[C@H](O)[C@@H](O)[C@@H]1O [1-Deoxynojirimycin hydrochloride],scaled lipid accumulation score,[4],≤ -0.07
CNC(=O)[C@H]1O[C@@H](n2cnc3c(NCc4cccc(I)c4)nc(Cl)nc32)[C@H](O)[C@@H]1O,scaled lipid accumulation score,[4],0.019
CNC(=O)[C@H]1O[C@@H](n2cnc3c(NCc4cccc(I)c4)nc(Cl)nc32)[C@H](O)[C@@H]1O [Chloro-IB-MECA],scaled lipid accumulation score,[4],≤ -0.07
Cc1cc(CS(=O)(=O)c2ccccc2)cc(OCc2ccc(CN3CCC[C@@H]3CO)cc2)c1 [listing 1 of 2 here],scaled lipid accumulation score,[4],1.03 (active)
Cc1cc(CS(=O)(=O)c2ccccc2)cc(OCc2ccc(CN3CCC[C@@H]3CO)cc2)c1 [listing 2 of 2 here],scaled lipid accumulation score,[3],≤ -0.009
CCCCC[C@H](O)/C=C/[C@@H]1[C@@H](CCCCCCC(=O)O)[C@H](O)C[C@H]1O [Prostaglandin F1.beta.],scaled lipid accumulation score,[5],≤ 0
COc1ccc2c3n(c(=NC(=O)c4cccnc4)nc2c1OC)CCN3,scaled lipid accumulation score,[1],≤ -0.005
same,scaled lipid accumulation score,[2],≤ -0.005
same,scaled lipid accumulation score,[4],≤ -0.005
CCCCC[C@H](O)/C=C/[C@H]1CC[C@@H](O)[C@@H]1C/C=C\CCCC(=O)O [11-deoxy Prostaglandin F2.beta.],scaled lipid accumulation score,[5],≤ 0
CCCCCCCCCCC1=C(C)C(=O)C(OC)=C(OC)C1=O [Decylubiquinone],scaled lipid accumulation score,library stock concentration: 15.5 mM,≤ -0.021
CCC1(C)OC(=O)N(C)C1=O (stereo not given),scaled lipid accumulation score,[4],≤ 0
CCN1CCN(Cc2ccc(Nc3ncc(F)c(-c4cc(F)c5nc(C)n(C(C)C)c5c4)n3)nc2)CC1.CS(=O)(=O)O,scaled lipid accumulation score,[3],0.963 (active)
same,scaled lipid accumulation score,[4],0.943 (active)
CCN1CCN(Cc2ccc(Nc3ncc(F)c(-c4cc(F)c5nc(C)n(C(C)C)c5c4)n3)nc2)CC1 [Abemaciclib] [listing 1 of 2 here],scaled lipid accumulation score,library stock concentration: 80 uM,0.332
same,scaled lipid accumulation score,[1],0.55
same,scaled lipid accumulation score,[4],0.691
CCN1CCN(Cc2ccc(Nc3ncc(F)c(-c4cc(F)c5nc(C)n(C(C)C)c5c4)n3)nc2)CC1 [Abemaciclib] [listing 2 of 2 here],scaled lipid accumulation score,[2],0.882 (active)
CC(=O)N[C@@H](CSC/C=C(\C)CCC=C(C)C)C(=O)O [N-Acetyl-S-geranyl-L-cysteine],scaled lipid accumulation score,[5],≤ -0.021
CCC(=O)O[C@H]1CC[C@H]2[C@@H]3CCc4cc(O)ccc4[C@H]3CC[C@]12C [Estradiol propionate],scaled lipid accumulation score,library stock concentration: 6.1 mM,0.254
same,scaled lipid accumulation score,[4],0.443

# Source: the supplement of paper PMC9135407
